Test results as given in PubChem BioAssay.
Calls of active or inactive are those of the source.

Key:
[1] = small molecules captured by biotinylated probe aFSTL3 – biochemical, small-molecule microarray, fluorescence 635/667, stem cell growth factor project, primary screen (AID 1064); details: higher = more signal;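 note: measures binding of the biotinylated anti-FSTL3 antibody to printed compounds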
[2] = binders from COS7 lysate, DM2A8 probe, primary screen, torsin A project, cell lysate, small-molecule microarray, fluorescence 635/667 (AID 1065); details: higher = more signal, COS7 lysate expressing mutant human TOR1A
[3] = small molecules captured by biotinylated probe aFGF2 – biochemical, small-molecule microarray, fluorescence 635/667, stem cell growth factor project, primary screen (AID 1067); details: higher = more signal;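 note: measures binding of biotinylated aFGF2 protein to printed compounds on slides; z-score merges feature fluorescence and signal-to-noise across triplicate slides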
[4] = small molecules captured by biotinylated probe aFGF10 – biochemical, small-molecule microarray, fluorescence 635/667, stem cell growth factor project, primary screen (AID 1071); details: higher = more signal;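 note: score merges 667 nm spot intensity and signal to noise from triplicate slides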
[5] = biological target: Neurogenic locus notch homolog protein 2 (Homo sapiens) (UniProt Q04721); assay: small molecules binding Notch2 protein – biochemical, small-molecule microarray, 635 nm fluorescence, stem cell growth factors, primary screen (AID 1073); details: higher = more signal
[6] = biological target: Pro-neuregulin-1, membrane-bound isoform (Homo sapiens) (UniProt Q02297); assay: small molecules binding neuregulin-1 protein – biochemical, small-molecule microarray, fluorescence 635/667, psychiatric disease protein project, primary screen (AID 1075); details: NRG1 binding, 635 nm fluorescence, higher = more signal;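 note: score combines 667 nm spot fluorescence with signal to noise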
[7] = test system: Neuregulin-1 EGF-like domain; assay: small molecules binding NRG1 EGF domain – biochemical, small-molecule microarray, 635 nm fluorescence, primary screen (AID 1081); details: higher = more signal;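 note: binding of the protein to compounds printed on small-molecule microarray slides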
[8] = FRG1 expression reporter modulators in myotubes – cell-based, C2C12 myotubes, firefly/Renilla luciferase, luminescence, FRG1 inhibition for FSHD, primary screen (AID 1084); details: FRG1 promoter luciferase, higher = more signal, called active from +8 up or from −8 down
[9] = small molecules captured by biotinylated probe aFST – biochemical, small-molecule microarray, fluorescence 635/667, stem cell growth factor project, primary screen (AID 1086); details: higher = more signal;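 note: score merges 667 nm fluorescence with signal-to-noise of each printed compound spot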
[10] = binders of probe aHhip on microarray, primary screen, stem cell growth factor project, biochemical, small-molecule microarray, fluorescence 635/667 (AID 1087); details: higher = more signal;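 note: score merges spot fluorescence at 667nm with spot signal to noise ratio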
[11] = test system: PRMT1 (protein arginine N-methyltransferase 1); assay: small molecules binding arginine methyltransferase PRMT1 – biochemical, small-molecule microarray, 635 nm fluorescence, primary screen (AID 1088); details: higher = more signal;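 note: binding of Prmt1 protein to compounds spotted on small-molecule microarray slides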
[12] = growth effects on S. cerevisiae YJM789 – YJM789 clinical isolate, OD600, 24 h, basal, primary screen (AID 1089); details: higher = more signal, called active from +8 up or from −8 down;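 note: growth of clinical yeast isolate S. cerevisiae YJM 789 seeded 1000 cells per well; test concentration not given here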
[13] = S. pombe growth modifiers, basal conditions – strain 972, OD600, 24 h, no modulator, primary screen (AID 1090);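 note: basal condition with compound alone and no growth modifier present; test concentration not given here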; details: S. pombe 972 growth, higher = more signal, called active from +8 up or from −8 down
[14] = budding yeast growth modifiers under rapamycin – strain BY4716, OD600, 96 h, primary screen (AID 1091); note: test concentration not given here; details: S. cerevisiae BY4716 + rapamycin, higher = more signal, called active from +8 up or from −8 down
[15] = biological target: Torsin-1A-interacting protein 2 (Homo sapiens) (UniProt Q8NFQ8); assay: small molecules binding lysate-expressed LULL1 – cell lysate, human LULL1 lysate, 635/667 nm fluorescence, primary screen (AID 1092); details: small-molecule microarray, hLULL1 lysate binding, 635 nm fluorescence; higher = more signal;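 note: probe is lysate of COS7 cells overexpressing human LULL1; score merges per-feature 667 nm fluorescence with signal-to-noise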
[16] = optical density change of DRC41 E. coli – strain DRC41, OD650, 24 h, E. coli filamentation project, primary screen (AID 1093);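 note: MC1000 strain lacking acrAB efflux and sulA so SOS filamentation is blocked; test concentration not given here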; details: E. coli DRC41 growth, higher = more signal, called active from +8 up or from −8 down
[17] = probe aLefty2 binding to arrayed compounds – biochemical, biotinylated probe, 635/667 nm fluorescence, primary screen (AID 1094); details: small-molecule microarray, higher = more signal;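 note: score merges spot fluorescence near 667 nm with spot signal-to-noise ratio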
[18] = test system: Noggin (protein binding on small-molecule microarray); assay: small molecules binding Noggin protein – biochemical, 635/667 nm fluorescence, primary screen (AID 1095); details: 635 nm fluorescence, higher = more signal;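 note: score merges 667 nm feature fluorescence with signal to noise over triplicate slides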
[19] = biological target: Neurogenic locus notch homolog protein 3 (Homo sapiens) (UniProt Q9UM47); assay: small molecules binding NOTCH3 protein – biochemical, 635/667 nm fluorescence, primary screen (AID 1096); details: small-molecule microarray, 635 nm fluorescence, higher = more signal
[20] = probe aEGFR binding to arrayed compounds – biochemical, biotinylated probe, 635/667 nm fluorescence, primary screen (AID 1097); details: small-molecule microarray, higher = more signal;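 note: probe is a biotinylated anti-EGFR antibody binding compounds printed on slides; score combines fluorescence near 667 nm and signal to noise of each spot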

Sequence of Neurogenic locus notch homolog protein 2 (Homo sapiens) (Q04721 whole entry, looked up, canonical isoform): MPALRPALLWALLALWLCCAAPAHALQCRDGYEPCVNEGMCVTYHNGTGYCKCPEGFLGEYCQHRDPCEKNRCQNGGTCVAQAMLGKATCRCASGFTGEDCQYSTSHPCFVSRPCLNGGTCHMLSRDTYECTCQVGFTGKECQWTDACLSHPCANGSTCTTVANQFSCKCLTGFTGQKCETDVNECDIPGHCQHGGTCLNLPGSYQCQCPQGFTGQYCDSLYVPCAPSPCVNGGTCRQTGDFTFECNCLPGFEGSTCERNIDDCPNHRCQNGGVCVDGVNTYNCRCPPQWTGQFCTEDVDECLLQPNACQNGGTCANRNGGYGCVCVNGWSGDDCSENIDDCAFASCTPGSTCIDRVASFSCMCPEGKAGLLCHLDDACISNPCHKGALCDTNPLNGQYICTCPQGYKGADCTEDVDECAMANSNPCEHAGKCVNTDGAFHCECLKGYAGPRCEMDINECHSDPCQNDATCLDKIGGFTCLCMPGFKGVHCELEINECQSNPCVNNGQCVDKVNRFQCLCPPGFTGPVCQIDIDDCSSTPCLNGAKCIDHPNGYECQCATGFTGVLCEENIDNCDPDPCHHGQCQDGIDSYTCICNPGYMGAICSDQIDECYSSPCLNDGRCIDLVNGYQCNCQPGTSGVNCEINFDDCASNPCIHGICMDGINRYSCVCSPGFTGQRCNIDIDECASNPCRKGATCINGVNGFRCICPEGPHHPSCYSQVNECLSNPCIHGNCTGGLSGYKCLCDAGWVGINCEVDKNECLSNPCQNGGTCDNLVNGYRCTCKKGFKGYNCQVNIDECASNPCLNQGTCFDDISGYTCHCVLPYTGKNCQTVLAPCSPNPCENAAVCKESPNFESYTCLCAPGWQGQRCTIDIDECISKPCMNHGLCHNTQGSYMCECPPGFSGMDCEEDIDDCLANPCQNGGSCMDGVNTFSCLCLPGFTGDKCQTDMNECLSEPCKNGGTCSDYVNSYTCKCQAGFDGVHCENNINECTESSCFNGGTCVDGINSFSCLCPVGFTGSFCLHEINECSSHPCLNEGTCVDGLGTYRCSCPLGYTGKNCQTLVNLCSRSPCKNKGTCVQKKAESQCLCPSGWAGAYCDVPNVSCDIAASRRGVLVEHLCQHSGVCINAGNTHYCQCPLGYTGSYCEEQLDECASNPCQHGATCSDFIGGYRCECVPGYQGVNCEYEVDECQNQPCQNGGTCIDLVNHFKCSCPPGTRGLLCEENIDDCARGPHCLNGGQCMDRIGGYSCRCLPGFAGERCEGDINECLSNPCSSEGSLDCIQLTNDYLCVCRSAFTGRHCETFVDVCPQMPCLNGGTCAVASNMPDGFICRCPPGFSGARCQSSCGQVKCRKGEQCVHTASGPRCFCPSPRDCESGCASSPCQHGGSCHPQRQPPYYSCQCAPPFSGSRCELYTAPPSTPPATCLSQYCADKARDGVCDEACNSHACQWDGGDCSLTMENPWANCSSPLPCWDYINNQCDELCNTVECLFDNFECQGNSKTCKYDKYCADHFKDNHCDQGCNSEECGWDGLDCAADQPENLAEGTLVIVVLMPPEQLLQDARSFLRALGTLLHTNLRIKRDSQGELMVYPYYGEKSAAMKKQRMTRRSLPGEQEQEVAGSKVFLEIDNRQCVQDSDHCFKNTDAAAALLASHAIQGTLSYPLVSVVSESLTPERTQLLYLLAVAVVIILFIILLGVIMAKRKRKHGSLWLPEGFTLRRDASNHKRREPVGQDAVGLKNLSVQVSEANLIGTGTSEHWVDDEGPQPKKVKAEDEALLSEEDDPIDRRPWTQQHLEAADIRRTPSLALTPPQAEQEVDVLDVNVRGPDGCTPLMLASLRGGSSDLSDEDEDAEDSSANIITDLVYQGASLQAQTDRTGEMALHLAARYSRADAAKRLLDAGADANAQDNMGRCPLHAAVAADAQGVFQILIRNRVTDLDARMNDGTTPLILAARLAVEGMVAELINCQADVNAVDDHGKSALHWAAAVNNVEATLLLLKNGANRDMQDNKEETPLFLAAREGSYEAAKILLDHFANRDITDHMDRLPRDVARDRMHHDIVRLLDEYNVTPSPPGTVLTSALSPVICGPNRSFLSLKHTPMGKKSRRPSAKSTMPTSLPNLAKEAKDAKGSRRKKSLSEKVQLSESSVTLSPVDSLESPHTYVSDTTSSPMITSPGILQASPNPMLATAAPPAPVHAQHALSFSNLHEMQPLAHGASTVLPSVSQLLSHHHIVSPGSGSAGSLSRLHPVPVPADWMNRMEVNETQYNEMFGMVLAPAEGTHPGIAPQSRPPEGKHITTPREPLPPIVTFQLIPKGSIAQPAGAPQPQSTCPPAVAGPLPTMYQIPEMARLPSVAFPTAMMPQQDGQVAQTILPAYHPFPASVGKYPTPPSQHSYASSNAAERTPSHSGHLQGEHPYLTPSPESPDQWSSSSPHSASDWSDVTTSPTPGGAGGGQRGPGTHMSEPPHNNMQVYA
Sequence of Torsin-1A-interacting protein 2 (Homo sapiens) (Q8NFQ8 whole entry, looked up): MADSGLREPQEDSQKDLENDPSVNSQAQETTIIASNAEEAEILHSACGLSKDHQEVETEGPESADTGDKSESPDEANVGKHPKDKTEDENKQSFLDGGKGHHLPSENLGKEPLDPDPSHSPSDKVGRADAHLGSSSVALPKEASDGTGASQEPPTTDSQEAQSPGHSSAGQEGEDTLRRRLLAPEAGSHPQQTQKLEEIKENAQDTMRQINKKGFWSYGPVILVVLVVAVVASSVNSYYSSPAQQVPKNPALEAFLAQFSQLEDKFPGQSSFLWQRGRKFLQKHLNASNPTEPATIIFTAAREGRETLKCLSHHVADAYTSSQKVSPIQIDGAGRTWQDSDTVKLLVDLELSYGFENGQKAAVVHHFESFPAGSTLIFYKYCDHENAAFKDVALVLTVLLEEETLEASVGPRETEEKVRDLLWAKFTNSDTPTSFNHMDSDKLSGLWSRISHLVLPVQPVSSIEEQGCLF
Sequence of Pro-neuregulin-1, membrane-bound isoform (Homo sapiens) (Q02297 whole entry, looked up, the tested form may be a part, canonical isoform): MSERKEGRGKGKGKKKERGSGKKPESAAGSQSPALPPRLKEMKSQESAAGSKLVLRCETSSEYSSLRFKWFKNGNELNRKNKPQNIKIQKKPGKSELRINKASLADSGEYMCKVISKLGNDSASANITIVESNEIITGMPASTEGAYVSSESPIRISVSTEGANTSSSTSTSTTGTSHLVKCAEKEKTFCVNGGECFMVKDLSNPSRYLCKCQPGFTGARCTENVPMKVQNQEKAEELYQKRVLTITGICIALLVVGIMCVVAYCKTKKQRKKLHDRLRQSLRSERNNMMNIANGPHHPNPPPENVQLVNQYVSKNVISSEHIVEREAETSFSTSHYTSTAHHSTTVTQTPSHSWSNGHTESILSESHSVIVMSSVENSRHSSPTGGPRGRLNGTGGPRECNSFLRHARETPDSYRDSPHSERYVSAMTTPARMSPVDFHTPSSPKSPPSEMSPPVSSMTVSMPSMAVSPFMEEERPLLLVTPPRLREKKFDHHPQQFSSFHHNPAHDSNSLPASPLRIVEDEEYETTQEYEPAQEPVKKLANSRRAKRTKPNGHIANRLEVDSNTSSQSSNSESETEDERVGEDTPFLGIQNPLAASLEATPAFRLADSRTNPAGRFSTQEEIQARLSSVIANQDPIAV

`COCCOC(=O)N1C(=O)[C@@]2(c3cc(C#CC4(O)CCCCCC4)ccc31)[C@H](c1ccc(O)cc1)N1[C@H](c3ccccc3)[C@H](c3ccccc3)OC(=O)[C@H]1[C@@H]2C(=O)NC[C@H](O)c1ccccc1` showed a composite z-score [1] of -0.116, a composite z-score [2] of 0.556 and a composite z-score [3] of -0.126. The composite z-score [4] was 0.666, the composite z-score [5] was 1.29 and the composite z-score [6] was 0.463. For the same compound, the composite z-score [7] was 1.02, the z-score [8] was 0.69 (inactive) and the composite z-score [9] was 0.538. For the same compound, the composite z-score [10] was 0.176, the composite z-score [11] was 1.55 and the z-score [12] was 0.0316 (inactive). The z-score [13] was -0.312 (inactive), the z-score [14] was 0.939 (inactive) and the composite z-score [15] was 1.18. For the same compound, the z-score [16] was -0.639 (inactive), the composite z-score [17] was 0.332 and the composite z-score [18] was 1.78. The composite z-score [19] was 1.06 and the composite z-score [20] was 0.22.

For `O=C1NC(=O)C2C1C=CC(C(O)CCc1ccccc1)N2Nc1ccc(Cl)cc1Cl` (stereo not given), the composite z-score [1] was 1.18, the composite z-score [2] was 1.42 and the composite z-score [3] was 0.153. It also gave a composite z-score [4] of 0.229, a composite z-score [5] of 1.39 and a composite z-score [6] of 1.34. For the same compound, the composite z-score [7] was 1.1, the z-score [8] was 1.19 (inactive) and the composite z-score [9] was 1.55. For the same compound, the composite z-score [10] was 0.011, the composite z-score [11] was 0.23 and the z-score [12] was -0.455 (inactive). The z-score [13] was -2.05 (inactive), the z-score [14] was 0.0242 (inactive) and the composite z-score [15] was 2.73. The z-score [16] was -0.748 (inactive), the composite z-score [17] was 0.379 and the composite z-score [18] was -0.839. It also gave a composite z-score [19] of -0.0822 and a composite z-score [20] of 0.0122.

In the case of `Cn1cccc1C(O)C1C=CC2C(=O)NC(=O)C2N1Nc1ccc(Cl)cc1Cl` (stereo not given), the composite z-score [1] is reported as 0.435, the composite z-score [2] is reported as 0.263 and the composite z-score [3] is reported as 0.167. The composite z-score [4] was 0.68, the composite z-score [5] was 1.68 and the composite z-score [6] was 2.04. The composite z-score [7] was 1.15, the z-score [8] was 0.978 (inactive) and the composite z-score [9] was 1.92. For the same compound, the composite z-score [10] was 0.107, the composite z-score [11] was 1.04 and the z-score [12] was -0.477 (inactive). The z-score [13] was -1.81 (inactive), the z-score [14] was -0.356 (inactive) and the composite z-score [15] was 3.52. The z-score [16] was -2.82 (inactive), the composite z-score [17] was 0.673 and the composite z-score [18] was 0.405. It also gave a composite z-score [19] of 1.05 and a composite z-score [20] of 0.0201.

In the case of `CN1C(=O)C2C=CC(C(O)COCc3ccccc3)N(N(c3ccccc3)c3ccccc3)C2C1=O` (stereo not given), the composite z-score [1] is reported as 0.0199, the composite z-score [2] is reported as -0.177 and the composite z-score [3] is reported as 0.0472. For the same compound, the composite z-score [4] was 0.631, the composite z-score [5] was 1.55 and the composite z-score [6] was 1.29. For the same compound, the composite z-score [7] was 1.03, the z-score [8] was 0.0958 (inactive) and the composite z-score [9] was 1.1. The composite z-score [10] was -0.0563, the composite z-score [11] was 0.482 and the z-score [12] was 0.298 (inactive). The z-score [13] was -1.86 (inactive), the z-score [14] was 0.544 (inactive) and the composite z-score [15] was 2.11. For the same compound, the z-score [16] was -0.0181 (inactive), the composite z-score [17] was 0.388 and the composite z-score [18] was -0.419. It also gave a composite z-score [19] of 0.894 and a composite z-score [20] of 0.726.

For `COCCOC(=O)N1C(=O)[C@@]2(c3cc(C#Cc4ccc(OC)cc4)ccc31)[C@H](c1ccccc1OCCO)N1[C@H](c3ccccc3)[C@H](c3ccccc3)OC(=O)[C@H]1[C@@H]2C(=O)N1CCCCCCC1`, the composite z-score [1] was 3.55, the composite z-score [2] was 1.2 and the composite z-score [3] was 0.903. For the same compound, the composite z-score [4] was 0.573, the composite z-score [5] was 1.3 and the composite z-score [6] was 1.7. For the same compound, the composite z-score [7] was 0.961, the z-score [8] was -0.633 (inactive) and the composite z-score [9] was 3.39. The composite z-score [10] was 1.47, the composite z-score [11] was 1.27 and the z-score [12] was -1.44 (inactive). For the same compound, the z-score [13] was 0.423 (inactive), the z-score [14] was 3.91 (inactive) and the composite z-score [15] was 3.85. The z-score [16] was 1.53 (inactive), the composite z-score [17] was 1.71 and the composite z-score [18] was 1.97. The composite z-score [19] was 0.841 and the composite z-score [20] was 1.17.

`CCOC(=O)[C@H]1[C@@H]2C(=O)N3CCC[C@H]3[C@H](O[Si](C(C)C)(C(C)C)C(C)C)[C@H]2C=C2CCN(S(=O)(=O)c3ccc(C)cc3)C[C@H]21` gave a composite z-score [1] of -0.646, a composite z-score [2] of 0.336 and a composite z-score [3] of -0.118. It also gave a composite z-score [4] of 0.248, a composite z-score [5] of 0.966 and a composite z-score [6] of 0.319. The composite z-score [7] was 1.08, the z-score [8] was -0.647 (inactive) and the composite z-score [9] was 0.125. For the same compound, the composite z-score [10] was -0.164, the composite z-score [11] was 1.55 and the z-score [12] was -0.212 (inactive). The z-score [13] was -0.772 (inactive), the z-score [14] was 1.04 (inactive) and the composite z-score [15] was 2.38. The z-score [16] was -0.717 (inactive), the composite z-score [17] was -0.0795 and the composite z-score [18] was 0.55. For the same compound, the composite z-score [19] was 1.09 and the composite z-score [20] was -0.0978.

For `COc1ccc(NC(=O)O[C@H]2[C@H](OC(=O)Nc3ccccc3)[C@@H](OC(=O)Nc3ccccc3)[C@@H](OC)O[C@@H]2CO)cc1`, the composite z-score [1] was -0.279, the composite z-score [2] was 0.672 and the composite z-score [3] was -0.017. It also gave a composite z-score [4] of 1.27, a composite z-score [5] of 0.754 and a composite z-score [6] of 1.6. For the same compound, the composite z-score [7] was 1.26, the z-score [8] was 0.329 (inactive) and the composite z-score [9] was 0.23. For the same compound, the composite z-score [10] was -0.0618, the composite z-score [11] was 1.55 and the z-score [12] was 2.09 (inactive). For the same compound, the z-score [13] was -0.0554 (inactive), the z-score [14] was -0.758 (inactive) and the composite z-score [15] was 3.27. The z-score [16] was -0.633 (inactive), the composite z-score [17] was -0.0666 and the composite z-score [18] was 1.62. For the same compound, the composite z-score [19] was 0.822 and the composite z-score [20] was -0.0054.

Work on `CCCCN1CC=CC23O[C@@H]4/C=C\CCC(C)OC(=O)C4[C@H]2C(=O)N(C(CO)C(C)C)[C@@H]3C1=O` (stereo not given in full) yielded a composite z-score [1] of -0.513, a composite z-score [2] of 0.642 and a composite z-score [3] of -0.0976. The composite z-score [4] was 0.291, the composite z-score [5] was -0.358 and the composite z-score [6] was 0.362. For the same compound, the composite z-score [7] was 1.45, the z-score [8] was -0.095 (inactive) and the composite z-score [9] was -0.19. The composite z-score [10] was -0.201, the composite z-score [11] was 0.738 and the z-score [12] was -0.824 (inactive). For the same compound, the z-score [13] was -0.753 (inactive), the z-score [14] was -0.528 (inactive) and the composite z-score [15] was 2.77. For the same compound, the z-score [16] was -0.318 (inactive), the composite z-score [17] was -0.166 and the composite z-score [18] was 0.21. For the same compound, the composite z-score [19] was 0.395 and the composite z-score [20] was -0.123.

In the case of `COC(=O)[C@@]1(Cc2ccc(OC)cc2)[C@H]2c3cc(C(=O)N(C)C)n(C[C@H](O)CO)c3C[C@H]2CN1C(=O)c1ccccc1`, the composite z-score [1] is reported as 1.37, the composite z-score [2] is reported as 1.31 and the composite z-score [3] is reported as 0.263. It also gave a composite z-score [4] of 0.504, a composite z-score [5] of 1.76 and a composite z-score [6] of 1.25. The composite z-score [7] was 1.2, the z-score [8] was 1.55 (inactive) and the composite z-score [9] was 1.73. The composite z-score [10] was 0.284, the composite z-score [11] was 0.0724 and the z-score [12] was 0.398 (inactive). The z-score [13] was 0.251 (inactive), the z-score [14] was 0.878 (inactive) and the composite z-score [15] was 2.92. For the same compound, the z-score [16] was -1.02 (inactive), the composite z-score [17] was 0.955 and the composite z-score [18] was -0.826. For the same compound, the composite z-score [19] was 1.05 and the composite z-score [20] was 0.269.
